From PubChem BioAssay (EPA / NIEHS)
Results filed as inconclusive are left out. Active and inactive are the calls of the source. Rule for the calls, unless noted: active = hit-call score of the fitted dose curve at least 0.9, where 1 is the maximum; inconclusive = response in the unintended direction; inactive = score below 0.9.

Experiments:
[1] = Tanguay_ZF_120hpf_PE_legacy: (Legacy) Oregon State University Tanguay Lab 120 Hour Post-fertilization zebrafish Assay for Pericardial Edema (AID 2283640)
How it was run: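 Tropical 5D wild-type zebrafish embryos were statically exposed until 120 hpf at 28C, with 0.64% DMSO final. Pericardial edema was scored by brightfield as present or absent; endpoints were not scored in dead embryos.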

[2] = Tanguay_ZF_120hpf_BRAI_legacy: (Legacy) Oregon State University Tanguay Lab 120 Hour Post-fertilization zebrafish Assay for Brain Malformation (AID 2283641)
How it was run: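 Tropical 5D wild-type zebrafish embryos exposed statically until 120 hpf at 28C, 0.64% DMSO final, sealed and dark. Brain malformation scored present/absent by brightfield at 120 hpf; dead embryos excluded. Trimethyltin chloride 5uM positive control.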

[3] = Tanguay_ZF_120hpf_SOMI_legacy: (Legacy) Oregon State University Tanguay Lab 120 Hour Post-fertilization zebrafish Assay for Somite Malformation (AID 2283647)
How it was run: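 Dechorionated Tropical 5D wild-type zebrafish embryos, one per well from 6 hpf, statically exposed at 28C to 120 hpf in 0.64% DMSO; somite malformation scored present/absent by brightfield; trimethyltin 5 uM positive control; dead embryos not scored.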

[4] = Tanguay_ZF_120hpf_PFIN_legacy: (Legacy) Oregon State University Tanguay Lab 120 Hour Post-fertilization zebrafish Assay for Pectoral Fin Malformation (AID 2283648);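 note: each larva judged yes or no for fin defect by brightfield with dead larvae skipped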
How it was run: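 Scoring of pectoral fin malformation was binary, made at 120 hpf on larvae exposed statically from 6 hpf after enzymatic chorion removal. Activity was fitted upward relative to DMSO controls at 0.64% (vol/vol).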

[5] = Tanguay_ZF_120hpf_CFIN_legacy: (Legacy) Oregon State University Tanguay Lab 120 Hour Post-fertilization zebrafish Assay for Caudal Fin Malformation (AID 2283649)
How it was run: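 Dechorionated Tropical 5D wild-type embryos, one per well from 6 hpf, static exposure to 120 hpf at 28C in 0.64% DMSO. Caudal fin malformation scored by brightfield as present/absent; not scored in dead embryos.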

[6] = Tanguay_ZF_120hpf_PIG_legacy: (Legacy) Oregon State University Tanguay Lab 120 Hour Post-fertilization zebrafish Assay for Pigmentation Malformation (AID 2283650)
How it was run: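 Endpoint is incidence of abnormal pigmentation at 120 hpf in dechorionated 5D zebrafish exposed singly from 6 hpf at 28C, DMSO vehicle at 0.64%. Embryos dying by 24 or 120 hpf are excluded from scoring.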

[7] = Tanguay_ZF_120hpf_SWIM_legacy: (Legacy) Oregon State University Tanguay Lab 120 Hour Post-fertilization zebrafish Assay for Swim Bladder Malformation (AID 2283654);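 note: swim bladder malformation in each larva scored yes or no under brightfield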
How it was run: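 Static waterborne exposure of single dechorionated Tropical 5D zebrafish embryos, 6–120 hpf, 28C, 0.64% DMSO final. Read-out: swim bladder malformation, present/absent, relative to DMSO negative control; trimethyltin chloride 5uM served as positive control.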

[8] = Tanguay_ZF_120hpf_TRUN_legacy: (Legacy) Oregon State University Tanguay Lab 120 Hour Post-fertilization zebrafish Assay for Truncated Body (AID 2283655)
How it was run: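 Dechorionated Tropical 5D wild-type embryos placed singly from 6 hpf and statically exposed to 120 hpf at 28C, final DMSO 0.64%. Truncated body scored as present/absent by brightfield; not scored in dead embryos.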

[9] = Tanguay_ZF_120hpf_NC_legacy: (Legacy) Oregon State University Tanguay Lab 120 Hour Post-fertilization zebrafish Assay for Notochord and Tail Malformation (AID 2283656)
How it was run: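 Binary scoring of notochord distortion by brightfield microscopy; embryos dying were not scored. Wild-type Tropical 5D embryos, chorion removed, exposed singly and statically from 6 to 120 hpf, 28C, sealed, 0.64% DMSO.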

[10] = test system: Thyroperoxidase (TPO), gene 54314; test: CCTE_Simmons_AUR_rTPO: CCTE's Amplex UltraRed Assay for Thyroperoxidase (TPO) Inhibition, Simmons Lab (AID 2283662);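 note: potency for loss of signal meaning inhibition of peroxidase activity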
How it was run: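 Rat thyroid microsomes (5 ug protein) with 25 uM Amplex UltraRed and 300 uM H2O2 in 200 mM phosphate buffer, 30 min at 37C in dark; fluorescence 544/590 nm. Eight concentrations, 5 nM–87.5 uM final, 0.5% DMSO, triplicate biological replicates.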

[11] = CCTE_Simmons_CellTiterGLO_HEK293T: Viability Assessment in CCTE's Assays for Thyroperoxidase (TPO) Inhibition, Simmons Lab (AID 2283665);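 for AC50: cells exposed to compound for 24 h before readout; actives reduce ATP signal below DMSO vehicle meaning cytotoxicity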
How it was run: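 Cells were seeded overnight, then exposed to an eight-point series up to 87.5 uM final for 24 hours. CellTiter-Glo reagent was added and luminescence read after 20 min, giving ATP-based viability versus DMSO.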

[12] = Tanguay_ZF_120hpf_TR_legacy: (Legacy) Oregon State University Tanguay Lab 120 Hour Post-fertilization zebrafish Assay for Touch Response (AID 2283667)
How it was run: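 Readout is presence or absence of touch response in 120 hpf zebrafish larvae, assessed by brightfield observation after continuous static exposure at 28C. Final vehicle was 0.64% (vol/vol) DMSO.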

[13] = STM_H9_OrnithineISnorm_perc: Stemina devTOX quickPredict H9 human embryonic stem cell (hESC)-based Assay for Ornithine (ORN) Metabolite Biomarker, Normalized (AID 2283712; active = hit-call score of the fitted dose curve at least 0.9, where 1 is the maximum; inactive = score below 0.9;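 note: ornithine released into spent medium during last day measured by mass spectrometry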)
How it was run: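 Ornithine secreted by H9 hESCs after 72h compound treatment (daily media/compound renewal) was quantified in final-day media by UPLC-HRMS. Values are isotope-standard-normalized, expressed relative to 0.1% DMSO, fitted in positive direction.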

[14] = Tanguay_ZF_120hpf_CIRC_legacy: (Legacy) Oregon State University Tanguay Lab 120 Hour Post-fertilization zebrafish Assay for Circulatory Malformation (AID 2283651)
How it was run: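 Embryos are dechorionated at 4 hpf, plated one per well at 6 hpf, then held under static exposure at 28C until 120 hpf. Malformations are recorded as binary calls; mortality excludes other endpoints.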

[15] = CCTE_Padilla_ZF_144hpf_TERATOSCORE: (Legacy) CCTE's 144 Hour Post-fertilization zebrafish Assay Teratoscore, Padilla Lab (AID 2283679; active = hit-call score of the fitted dose curve at least 0.9, where 1 is the maximum; inactive = score below 0.9;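 for AC50: zebrafish embryos with chorions exposed by immersion from 6-8 hpf to 5 dpf with daily renewal; teratogenicity score from eye scoring of death hatching and malformations at 144 hpf; higher score means more developmental defects relative to DMSO baseline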)
How it was run: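 Larvae scored by eye at 144 hpf for death, hatching and malformations after a day in clean Hanks'. Before that, daily-renewed exposure at 80 uM (0.4% DMSO, 26C) from roughly 6-8 hpf through 5 dpf, 4 embryos per chemical.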

[16] = read-out: kallikrein-3 (KLK3), KLK3 (gene 354); test: LTEA_HepaRG_KLK3: Life Technologies and Expression Analysis (LTEA) Assay for kallikrein-3 (KLK3) using HepaRG (AID 2283652; active = hit-call score of the fitted dose curve at least 0.9, where 1 is the maximum; inactive = score below 0.9); conditions: mRNA level, 48 h; actives raise or lower the signal
How it was run: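 KLK3 transcript levels were measured by TaqMan qRT-PCR with normalisation to three housekeeping genes. HepaRG cultures received chemicals for 48 h at up to 100 uM (half-log, 8 points, 0.5% DMSO vehicle), fitted in both directions against DMSO.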

[17] = read-out: solute carrier (SLC22A6), SLC22A6 (gene 9356); test: LTEA_HepaRG_SLC22A6: Life Technologies and Expression Analysis (LTEA) Assay for solute carrier (SLC22A6) using HepaRG (AID 2283653; active = hit-call score of the fitted dose curve at least 0.9, where 1 is the maximum; inactive = score below 0.9); conditions: mRNA level, 48 h; actives raise or lower the signal
How it was run: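 Differentiated HepaRG cells exposed 48 h in serum-free induction medium to 8 half-log concentrations, top 100 uM, in 0.5% DMSO; SLC22A6 mRNA by Fluidigm qRT-PCR normalized to ACTB, GAPDH, POLR2A, fitted bidirectionally versus DMSO.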

[18] = read-out: solute carrier (SLC10A1), SLC10A1 (gene 6554); test: LTEA_HepaRG_SLC10A1: Life Technologies and Expression Analysis (LTEA) Assay for solute carrier (SLC10A1) using HepaRG (AID 2283657; active = hit-call score of the fitted dose curve at least 0.9, where 1 is the maximum; inactive = score below 0.9); conditions: mRNA level, 48 h; actives raise or lower the signal
How it was run: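 Cryopreserved HepaRG cells are thawed, plated and cultured 48 h; medium is then switched to serum-free induction medium and chemicals added (8 points, max 100 uM, 0.5% DMSO). After 48 h, RNA is isolated and SLC10A1 quantified by qRT-PCR.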

[19] = read-out: matrix metalloproteinase-1 (MMP1), MMP1 (gene 4312); test: LTEA_HepaRG_MMP1: Life Technologies and Expression Analysis (LTEA) Assay for matrix metalloproteinase-1 (MMP1) using HepaRG (AID 2283658; active = hit-call score of the fitted dose curve at least 0.9, where 1 is the maximum; inactive = score below 0.9); conditions: mRNA level, 48 h; actives raise or lower the signal
How it was run: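 Differentiated human HepaRG cells, 48 h post-plating in serum-free induction medium, were exposed 48 h to eight half-log concentrations topping at 100 uM in 0.5% DMSO, duplicate. MMP1 mRNA measured by Fluidigm TaqMan qRT-PCR, normalized to ACTB, GAPDH, POLR2A; bidirectional fits versus DMSO.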

[20] = read-out: Cytochrome P450 (CYP24A1_1), CYP24A1 (gene 1591); test: LTEA_HepaRG_CYP24A1_1: Life Technologies and Expression Analysis (LTEA) Assay for Cytochrome P450 (CYP24A1_1) using HepaRG (AID 2283671; active = hit-call score of the fitted dose curve at least 0.9, where 1 is the maximum; inactive = score below 0.9); conditions: mRNA level, 48 h; actives raise or lower the signal
How it was run: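 Cultures of human HepaRG were treated in duplicate for 48 h (0.5% DMSO vehicle, highest dose 100 uM). CYP24A1 mRNA by qRT-PCR, normalized to ACTB, GAPDH, POLR2A.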

Measured: AC50

CCCc1cc(=O)[nH]c(=S)[nH]1
active: [10] 0.285 µM
inactive: [1] | [2] | [3] | [4] | [5] | [6] | [7] | [8] | [9] | [11] | [12] | [13]

Cc1nc(C)nc(N2C[C@@H](C)N(c3ccnc([C@@H](C)O)n3)[C@@H](C)C2)n1
inactive: [1] | [2] | [3] | [4] | [5] | [6] | [14] | [7] | [8] | [9] | [12]
active: [15] 30.3 µM

CC(=O)Oc1ccccc1C(=O)O
inactive: [1] | [2] | [4] | [5] | [6] | [14] | [8] | [9]

COc1cc(S(=O)(=O)O)c(C)cc1N=Nc1c(O)ccc2cc(S(=O)(=O)O)ccc12
inactive: [1] | [2] | [3] | [5] | [6] | [7] | [8] | [9] | [12]
active: [10] 23.3 µM | [11] 13.4 µM

CN1CCN(Cc2cc(-c3ccc4[nH]c(=O)oc4c3)co2)[C@@H](c2ccc(F)cc2)C1
inactive: [1] | [2] | [3] | [4] | [5] | [6] | [7] | [9] | [12] | [13]
active: [8] 16.2 µM | [15] 18.6 µM

FC(F)(F)C(F)(F)C(F)(F)C(F)(F)C(F)(F)C(F)(F)CCI
active: [15] 31.3 µM
inactive: [1] | [2] | [3] | [4] | [5] | [7] | [8] | [12]

Cc1oc(-c2ccccc2)nc1CCOc1cccc2c1ccn2CCC(=O)O
inactive: [1] | [2] | [3] | [4] | [6] | [7] | [8] | [9] | [11] | [12] | [13]
active: [10] 28.8 µM | [15] 16.1 µM

CCc1c(C(=O)NN2CCCCC2)nn(-c2ccc(Cl)cc2Cl)c1-c1ccc(Br)cc1
active: [15] 0.533 µM
inactive: [1] | [2] | [3] | [5] | [6] | [14] | [7] | [9]

C1CCC(SSC2CCCCC2)CC1
inactive: [1] | [2] | [3] | [4] | [5] | [16] | [17] | [8] | [9] | [18] | [19] | [20] | [15]

Cc1ccccc1Cl
inactive: [1] | [2] | [3] | [4] | [5] | [6] | [7] | [8] | [9] | [12]
